HT1080 IDH1KD tx: HT-1080 IDH1 knockdown cell toxicity (counter line); HT-1080 IDH1 knockdown viability, ATP luminescence, 48 h; Potency, µM (doses to about 46.1 µM), for the others: at the highest dose activity, negative = toxicity, most hits filed as cytotoxic; hit rate 2% among 360,000; AID 686971;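 further: potency means the concentration at half of the fitted maximal effect; 0% = DMSO wells and -100% = cell-free medium wells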
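Viability of IDH1-knockdown HT-1080 fibrosarcoma cells was assessed by CellTiter-Glo after 48 h at 37 °C with titrated compound; concentration-effect curves were classified by fit quality and response size.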
TDP1 cell CPT: DT40-hTDP1 cell growth loss with CPT; chicken DT40 Tdp1-/-;hTDP1 cells + 20 nM CPT, ATP luminescence, 48 h; Potency, µM (highest dose often 46.2 µM), inactives show top-dose activity change, negative = growth inhibition, usual class: inhibitors; hit rate 12% among 420,000; further: potency means the concentration at half of the fitted maximal effect; nearly all actives have a fitted effect of over 55% in size
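Chicken DT40 Tdp1-/- cells complemented with human TDP1, 400 cells/well, exposed to compounds plus 20 nM camptothecin for at least 48 h at 37 C; viability read as ATP content by CellTiter-Glo luminescence.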
ELG1 DNA repair: ELG1-dependent DNA repair inhibition. HEK293T ELG1-luciferase reporter, luminescence, 16 h; DNA damage induced by 5-fluorouridine. Potency, µM (series often up to 46.1 µM), for the others: at the top dose activity change, negative = inhibition, most hits filed as inhibitors. hit rate 2.3% among 330,000; further: potency means the concentration at half of the fitted maximal effect; nearly all actives have a fitted effect of over 55% in size
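Reporter activity after DNA damage by 5-fluorouridine is monitored. Compound-treated cells incubate 16 hr at 37 °C, then ONE-Glo is added for 30 min before luminescence reading.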
IL1B secr inh: blocks inflammasome-driven IL-1 beta release. THP-1 LPS/ATP IL-1B secretion, AlphaLISA, 16 h; hits give low values. activity change, % at 57.5 µM. hit rate 4.7% among 360,000; in the data active means activity change below about -50%; inconclusive means mostly about -30% to -49%
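THP-1 cells pretreated 1 hr with compounds (up to 57.5 uM final), then stimulated with LPS (250 ng/mL final) plus ATP (1.25 mM final); secreted IL-1B measured by AlphaLISA after 16 hr, decreased signal indicating inhibition.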
HT1080NT lethal: kills 2HG-producing HT-1080-NT fibrosarcoma cells; AID 686970; Potency, µM (series often up to 46.1 µM), without a hit: top-dose activity, negative = less viability, usual class: cytotoxic; HT-1080-NT fibrosarcoma viability, CellTiter-Glo ATP luminescence, 48 h; hit rate 1.6% among 360,000;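 further: NT is the 2HG producing partner of a matched IDH1 knockdown line; potency means the concentration at half of the fitted maximal effect; 0% = DMSO-treated cells and -100% = media-only wells without cells; nearly all actives have a fitted effect of over 55% in size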
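Viability of the 2HG-overproducing fibrosarcoma line after 48 hours of compound exposure at 37 degrees C was determined by luminescence with CellTiter-Glo, and concentration-effect curves were then fitted and categorized.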
DT40 TDP1 no CPT: qHTS for Inhibitors of human tyrosyl-DNA phosphodiesterase 1 (TDP1): qHTS in cells in absence of CPT. DT40 Tdp1-/- hTDP1 cells, no CPT, ATP luminescence, 48 h. Potency, µM (series often up to 46.2 µM), for inactives: top-dose activity change, negative = growth inhibition, actives largely listed as inhibitors. hit rate 15% among 420,000. AID 686978, 2013; further: potency means the concentration at half of the fitted maximal effect; nearly all actives have a fitted effect of over 55% in size
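A cellular qHTS used chicken DT40 cells lacking endogenous Tdp1 but carrying stably transfected human TDP1. Compounds were applied without camptothecin, and cell growth kinetics were judged by ATP-dependent luminescence after ≥48 hr.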
Active calls of the source: *; i = inactive; ? = inconclusive; / = no result shown. The list is not random: actives were taken first. Their share in the collection is about 19%. Unless noted, the call rests on the fitted dose curve; in most records, active means well fitted curve in the direction sought with a large enough effect; inconclusive means small, poorly fitted or top-dose-only effect, or another doubt; inactive means no such curve, though single readings can be large; an effect the other way counts as inactive or inconclusive. Unless noted, on the % scale 0 is the no-effect control and ±100 the full control effect.

SMILES	HT1080 IDH1KD tx	TDP1 cell CPT	ELG1 DNA repair	IL1B secr inh	HT1080NT lethal	DT40 TDP1 no CPT
COc1ccc(N(C)C(=O)c2cc3c(s2)-c2c(C)cccc2OC3)c(OC)c1	-21%	?	23µM*	-7	-9%	21µM*
Cc1cccc2c1NC(=O)C21N2CCCC2C(C(=O)c2ccc3ccccc3c2)C12C(=O)Nc1ccccc12 (configuration not stated)	-4%	?	-4%	-18	-10%	26µM*
Cc1ccc(-n2nc3c(=O)n(CCCC(=O)NCc4ccc(Cl)cc4)nc(C)c3c2C)cc1	-1%	23µM*	?	-2	0%	13µM*
O=C(NCCc1c[nH]c2ccccc12)Nc1ccccc1C(F)(F)F	/	23µM*	/	/	/	?
CCCCCN1C(C(=O)c2ccccc2)=C(NC(=O)c2ccc(OC)cc2)c2ccccc2S1(=O)=O	/	?	/	/	/	23µM*
COc1cccc(C(=O)N2CCC[C@H]2C(=O)N2CCC[C@H]2C(=O)N[C@@H](C)c2ccccc2)c1	6%	-15%	/	35	10%	-24%
O=C(NNc1ccccc1)c1ccccc1	-18%	-24%	/	18	?	-15%
COC(=O)Cn1c(=NC(=O)c2cccc(OC)c2)sc2cc(OC)ccc21	-13%	-74%	?	-6	-4%	23µM*
COC(=O)N1CCC2(CCCN(C(c3ccccc3)c3ccccc3)C2)CC1	/	13%	/	/	/	-25%
Cc1cc(NCCCN2CCOCC2)n2c(nc3ccccc32)c1C#N	-7%	-2%	-9%	-21	-16%	-22%
O=C(CNC1=NCCS1)c1c[nH]c2ccccc12	/	-11%	/	/	/	?
C=CCNC(=S)N/N=C/c1ccc(-c2ccc(OC)cc2)o1	?	4.1µM*	?	-3	?	4.6µM*
CCCSc1nnc(NC(=O)CCc2ccccc2)s1	0%	-5%	14%	48	0%	-9%
CC(=O)c1ccc(NC(=O)CSc2cn(CC(=O)N(C(C)C)C(C)C)c3ccccc23)cc1	/	?	/	/	/	15µM*
Cc1oc2cc3c(C(=O)N4CCCCC4)c(C)oc3cc2c1C(=O)N1CCCCC1	3%	?	?	21	7%	18µM*
CCCN(CCC)CC(O)Cn1cc(/C=C/C(=O)c2ccc(OCC)cc2)c2ccccc21 (configuration not stated)	/	5.8µM*	/	/	/	5.2µM*
CCCCNC(=O)CSc1cc(=O)n(C)c2ccccc12	18%	-21%	?	-5	28%	-29%
O=C(c1ccc(Cl)c(Cl)c1)N1CCC(=O)N(C(COCc2ccccc2)Cc2ccccc2)CC1 (configuration not stated)	?	16µM*	?	?	?	23µM*
CCOc1ccccc1/C=N/Nc1ccnc(=O)[nH]1	0%	5.2µM*	25%	33	-15%	2.9µM*
Cc1cc(N2C(=O)C3C4c5ccccc5C(c5ccccc54)C3C2=O)no1 (configuration not stated)	3%	12µM*	?	16	8%	10µM*
CCCn1c2ccccc2c2cnn(CC(=O)Nc3cc(C)c(Cl)cc3OC)c(=O)c21	/	?	/	/	/	-23%
CCc1ccccc1N(C)C(=O)c1cn(-c2cccc(OC)c2)c(=O)c2ccccc12	/	15µM*	/	/	/	16µM*
Cc1cccc(C(=O)NN(C)c2nc(-c3ccccc3)nnc2C(F)(F)F)c1	1%	21µM*	-7%	5	3%	2.6µM*
O=C(c1ccccc1)c1cnc(Nc2ccccc2Cl)s1	-15%	-22%	?	-58*	-3%	-8%
CC(C)Cn1c(-c2ccc(S(=O)(=O)N3CCCC3)cc2)csc1=Nc1ccccc1	/	5.8µM*	/	/	/	3.3µM*
SMILES	HT1080 IDH1KD tx	TDP1 cell CPT	ELG1 DNA repair	IL1B secr inh	HT1080NT lethal	DT40 TDP1 no CPT
O=C(c1ccco1)N(CC1CCCO1)c1nc(-c2ccccc2)cs1 (configuration not stated)	?	?	?	-10	?	23µM*
Cn1c(O)c(C2=c3ccccc3=NC2=O)sc1=Nc1ccc(Cl)cc1	-17%	23µM*	-20%	16	-6%	?
CCc1nc2ccc(C(=O)N3CCN(C(=O)c4ccco4)CC3)cn2c1N(C)C(=O)c1cccc(OC)c1	3%	-20%	/	-3	-1%	-30%
CC(C)C(NC(=O)CCNC(=O)c1ccc([N+](=O)[O-])cc1)c1nc2ccccc2[nH]1 (configuration not stated)	2%	-24%	2%	11	-1%	-11%
CNC(=O)c1c(NC(=O)C2=COCCO2)sc2c1CCCC2	-13%	-26%	27%	i	1%	?
CC(=O)Nc1ccc(S(=O)(=O)N2c3ccccc3NC(=O)CC2C)c(Cl)c1 (configuration not stated)	16%	-3%	1%	13	22%	5%
CCC(=O)N1CCc2cc(S(=O)(=O)NCCC(=O)N3CCN(c4ccccn4)CC3)ccc21	-14%	-1%	-10%	8	-1%	?
CNC(=O)OC1CC2CC1[C@H]1CCCCN1C2=O (some centres not stated)	7%	-4%	/	20	4%	-3%
CCOC(=O)NC(=O)c1cn(Nc2ccccc2C(F)(F)F)c(=O)[nH]c1=O	-9%	7%	2%	5	1%	-8%
CS(=O)(=O)Nc1cccc(C(=O)OCCCOc2ccc(F)cc2)c1	-23%	-18%	-16%	20	-18%	5%
CCCc1cc(=O)oc2cc(C)cc(OCC(=O)Nc3ccccn3)c12	1%	?	2%	26	7%	-25%
O=Cc1ccccc1OCCOc1ccc([N+](=O)[O-])cc1	-1%	?	9%	-6	0%	1%
CN1CCN(C(=O)c2cccc(S(=O)(=O)N3CCCCC3)c2)CC1	?	0%	8%	11	5%	-6%
Cc1ccc(S(=O)(=O)N2CCOCC2)cc1C(=O)Nc1cc(S(=O)(=O)N2CCCCC2)ccc1O	-2%	?	/	3	-2%	?
O=C(CSc1nnc(-c2ccccc2O)o1)Oc1ccc(OCc2ccccc2)cc1	?	13µM*	?	17	?	13µM*
Cc1ccc(C)c(-c2cc(C(=O)Nc3cccnc3)c3ccccc3n2)c1	-14%	-18%	?	0	-14%	?
CCOC(=O)CSc1nc2ccc(Nc3nc(N4CCOCC4)nc(N4CCOCC4)n3)cc2s1	?	?	?	17	3%	21µM*

Screens deposited in PubChem BioAssay by National Center for Advancing Translational Sciences (NCATS).
